Experiment in all cases: DAPPL (digital affinity profiling via proximity ligation, sequencing); 10 mM Tris-HCl pH 7.5, 50 mM NaCl, 1 mM DTT, 4% glycerol, room temperature, 30 min; GST-TFs on glutathione beads, 16-mer random dsDNA library, 0.1% formaldehyde crosslink after washing; high values mean tight binding
One assay has as its target T1, FEV (Homo sapiens, UniProt Q99581 1-238).
T1 sequence: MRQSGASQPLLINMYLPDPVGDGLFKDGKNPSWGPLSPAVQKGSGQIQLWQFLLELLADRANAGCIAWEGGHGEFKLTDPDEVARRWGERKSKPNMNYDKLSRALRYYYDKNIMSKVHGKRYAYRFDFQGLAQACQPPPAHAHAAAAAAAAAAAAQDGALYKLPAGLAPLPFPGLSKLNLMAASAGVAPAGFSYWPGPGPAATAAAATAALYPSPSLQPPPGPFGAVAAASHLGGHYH
To be noted: protein: recombinant; tags: N-terminal GST; dsDNA, one strand shown. The method in brief: (§1)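 Human transcription factors were made in yeast as GST fusions, captured on glutathione beads and barcoded with DNA. With a tag-only sample included, the pool was incubated with 200 nmole of a random double-stranded 16-mer DNA library in Tris/NaCl/DTT/glycerol buffer at room temperature for 30 min, then crosslinked with 0.1% formaldehyde after washing, ligated by proximity, amplified and sequenced. For binding signal, each hexamer's read frequency for a factor is divided by its frequency for the tag-only sample.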

Another assay addresses ETV5 (Homo sapiens, UniProt P41161 1-510). As to conditions: protein: recombinant; tags: N-terminal GST; dsDNA, one strand shown. In outline:
as §1

Another assay deals with HSF1 (Homo sapiens, UniProt Q00613 1-529). To be noted: protein: recombinant; tags: N-terminal GST; chain copies: 3; dsDNA, one strand shown. The method in brief: as §1
The next assay deals with T2, SPIC (Homo sapiens, UniProt Q8N5J4 1-248).
T2 sequence: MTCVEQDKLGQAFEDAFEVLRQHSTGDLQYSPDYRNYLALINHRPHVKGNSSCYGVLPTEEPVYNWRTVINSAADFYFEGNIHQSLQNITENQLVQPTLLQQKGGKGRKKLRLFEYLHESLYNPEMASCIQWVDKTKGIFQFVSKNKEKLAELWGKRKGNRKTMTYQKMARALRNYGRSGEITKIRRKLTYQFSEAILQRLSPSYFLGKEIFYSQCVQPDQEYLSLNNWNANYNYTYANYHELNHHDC
As to conditions: protein: recombinant; tags: N-terminal GST; dsDNA, one strand shown. In outline:
as §1

The next assay deals with ELF4 (Homo sapiens, UniProt Q99607 1-663). To be noted: protein: recombinant; tags: N-terminal GST; dsDNA, one strand shown. In outline:
as §1

The target in another assay is T3, ELK4 (Homo sapiens, UniProt P28324-2 1-405).
T3 sequence: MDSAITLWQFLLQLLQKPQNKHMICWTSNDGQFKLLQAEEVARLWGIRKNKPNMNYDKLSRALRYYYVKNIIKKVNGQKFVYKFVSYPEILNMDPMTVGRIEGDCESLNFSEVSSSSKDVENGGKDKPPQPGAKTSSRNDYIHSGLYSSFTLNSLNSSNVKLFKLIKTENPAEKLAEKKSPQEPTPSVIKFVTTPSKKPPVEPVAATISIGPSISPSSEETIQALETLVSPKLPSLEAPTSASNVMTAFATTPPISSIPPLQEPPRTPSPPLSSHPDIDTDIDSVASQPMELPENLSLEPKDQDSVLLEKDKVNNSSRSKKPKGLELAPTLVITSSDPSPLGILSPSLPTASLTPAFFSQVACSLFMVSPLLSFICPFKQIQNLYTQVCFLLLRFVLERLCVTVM
As to conditions: protein: recombinant; tags: N-terminal GST; dsDNA, one strand shown. In outline:
as §1

In another assay the target is T4, ETV2 (Homo sapiens, UniProt O00321 1-342).
T4 sequence: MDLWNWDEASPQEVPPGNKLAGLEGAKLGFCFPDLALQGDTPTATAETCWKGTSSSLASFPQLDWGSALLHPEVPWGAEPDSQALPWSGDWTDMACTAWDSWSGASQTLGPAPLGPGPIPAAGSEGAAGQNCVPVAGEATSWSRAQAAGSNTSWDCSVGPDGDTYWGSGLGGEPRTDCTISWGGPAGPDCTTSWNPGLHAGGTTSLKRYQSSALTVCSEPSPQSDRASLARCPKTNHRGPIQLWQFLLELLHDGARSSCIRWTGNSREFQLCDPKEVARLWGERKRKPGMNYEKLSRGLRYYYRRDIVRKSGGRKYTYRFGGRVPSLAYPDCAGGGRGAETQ
As to conditions: protein: recombinant; tags: N-terminal GST; dsDNA, one strand shown. In outline:
as §1

The target of a further assay is T5, ELF3 (Homo sapiens, UniProt P78545 1-371).
T5 sequence: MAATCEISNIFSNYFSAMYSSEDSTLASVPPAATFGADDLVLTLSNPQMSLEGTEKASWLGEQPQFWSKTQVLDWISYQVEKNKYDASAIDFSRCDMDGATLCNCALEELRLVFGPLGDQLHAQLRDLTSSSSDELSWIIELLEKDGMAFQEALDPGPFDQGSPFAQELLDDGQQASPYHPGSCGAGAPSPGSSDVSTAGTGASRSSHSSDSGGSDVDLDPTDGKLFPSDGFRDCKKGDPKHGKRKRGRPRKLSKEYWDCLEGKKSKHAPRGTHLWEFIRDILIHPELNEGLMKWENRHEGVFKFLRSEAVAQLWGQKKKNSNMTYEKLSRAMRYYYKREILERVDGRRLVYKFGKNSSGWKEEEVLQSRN
To be noted: protein: recombinant; tags: N-terminal GST; dsDNA, one strand shown. The method in brief: as §1

The target of a further assay is CRX (Homo sapiens, UniProt O43186 1-299). To be noted: protein: recombinant; tags: N-terminal GST; dsDNA, one strand shown. In outline:
as §1

The target in the next assay is ETV1 (Homo sapiens, UniProt P50549 1-477). To be noted: protein: recombinant; tags: N-terminal GST; dsDNA, one strand shown. The method in brief: as §1
A further assay deals with T6, ERF (Homo sapiens, UniProt P50548 1-548).
T6 sequence: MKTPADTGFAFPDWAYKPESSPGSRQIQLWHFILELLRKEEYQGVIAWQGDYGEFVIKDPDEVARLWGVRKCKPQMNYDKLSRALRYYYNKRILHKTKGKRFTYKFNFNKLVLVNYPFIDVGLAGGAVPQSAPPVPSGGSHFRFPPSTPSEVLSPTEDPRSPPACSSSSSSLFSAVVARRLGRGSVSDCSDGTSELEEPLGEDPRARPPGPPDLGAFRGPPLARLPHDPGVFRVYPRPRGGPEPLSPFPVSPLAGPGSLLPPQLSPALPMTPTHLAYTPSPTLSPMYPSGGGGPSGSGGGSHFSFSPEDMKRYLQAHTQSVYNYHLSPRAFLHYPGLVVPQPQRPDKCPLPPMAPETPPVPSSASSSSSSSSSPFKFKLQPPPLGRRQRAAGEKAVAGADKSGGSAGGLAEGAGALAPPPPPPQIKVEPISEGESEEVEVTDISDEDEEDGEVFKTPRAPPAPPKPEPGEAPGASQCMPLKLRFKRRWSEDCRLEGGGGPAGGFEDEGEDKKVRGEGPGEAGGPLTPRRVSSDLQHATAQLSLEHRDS
As to conditions: protein: recombinant; tags: N-terminal GST; dsDNA, one strand shown. The method in brief:
as §1

The next assay has as its target T7, ETV3L (Homo sapiens, UniProt Q6ZN32 1-361).
T7 sequence: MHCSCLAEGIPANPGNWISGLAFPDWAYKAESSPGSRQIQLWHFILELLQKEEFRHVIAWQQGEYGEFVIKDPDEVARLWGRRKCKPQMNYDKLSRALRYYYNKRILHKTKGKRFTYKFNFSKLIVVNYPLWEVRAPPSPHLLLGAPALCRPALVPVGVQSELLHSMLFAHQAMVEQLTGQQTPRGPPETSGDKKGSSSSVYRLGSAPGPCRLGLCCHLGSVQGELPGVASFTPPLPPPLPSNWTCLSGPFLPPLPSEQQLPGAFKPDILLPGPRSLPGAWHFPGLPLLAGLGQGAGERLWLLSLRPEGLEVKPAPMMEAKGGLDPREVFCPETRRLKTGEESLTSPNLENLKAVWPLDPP
To be noted: protein: recombinant; tags: N-terminal GST; dsDNA, one strand shown. In outline: as §1

The target of a further assay is T8, ETS2 (Homo sapiens, UniProt P15036 1-469).
T8 sequence: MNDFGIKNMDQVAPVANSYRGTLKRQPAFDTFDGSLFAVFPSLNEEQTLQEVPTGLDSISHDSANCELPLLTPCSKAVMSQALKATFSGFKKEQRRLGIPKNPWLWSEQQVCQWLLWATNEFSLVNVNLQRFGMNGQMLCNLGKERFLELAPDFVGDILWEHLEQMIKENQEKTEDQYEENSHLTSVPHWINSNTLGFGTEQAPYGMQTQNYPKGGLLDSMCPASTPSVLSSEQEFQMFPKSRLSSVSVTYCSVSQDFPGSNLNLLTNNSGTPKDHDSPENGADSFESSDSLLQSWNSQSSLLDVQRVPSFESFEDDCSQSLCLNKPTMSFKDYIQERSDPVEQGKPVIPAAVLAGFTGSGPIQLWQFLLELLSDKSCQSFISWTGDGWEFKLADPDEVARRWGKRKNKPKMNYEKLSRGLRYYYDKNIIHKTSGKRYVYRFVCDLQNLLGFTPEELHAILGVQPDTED
To be noted: protein: recombinant; tags: N-terminal GST; dsDNA, one strand shown. The method in brief: as §1

A further assay addresses T9, SPDEF (Homo sapiens, UniProt O95238 1-335).
T9 sequence: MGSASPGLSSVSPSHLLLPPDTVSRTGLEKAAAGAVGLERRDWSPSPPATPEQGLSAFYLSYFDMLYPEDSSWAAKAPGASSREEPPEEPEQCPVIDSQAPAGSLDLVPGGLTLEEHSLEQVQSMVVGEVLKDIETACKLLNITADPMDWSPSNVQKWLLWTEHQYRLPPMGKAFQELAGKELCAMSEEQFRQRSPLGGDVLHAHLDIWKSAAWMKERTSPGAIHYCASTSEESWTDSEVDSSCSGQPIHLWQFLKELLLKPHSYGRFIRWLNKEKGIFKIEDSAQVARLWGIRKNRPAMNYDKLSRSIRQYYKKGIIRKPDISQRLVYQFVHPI
To be noted: protein: recombinant; tags: N-terminal GST; dsDNA, one strand shown. The method in brief: as §1

For the next assay, the target named is T10, ETV7 (Homo sapiens, UniProt Q9Y603 1-341).
T10 sequence: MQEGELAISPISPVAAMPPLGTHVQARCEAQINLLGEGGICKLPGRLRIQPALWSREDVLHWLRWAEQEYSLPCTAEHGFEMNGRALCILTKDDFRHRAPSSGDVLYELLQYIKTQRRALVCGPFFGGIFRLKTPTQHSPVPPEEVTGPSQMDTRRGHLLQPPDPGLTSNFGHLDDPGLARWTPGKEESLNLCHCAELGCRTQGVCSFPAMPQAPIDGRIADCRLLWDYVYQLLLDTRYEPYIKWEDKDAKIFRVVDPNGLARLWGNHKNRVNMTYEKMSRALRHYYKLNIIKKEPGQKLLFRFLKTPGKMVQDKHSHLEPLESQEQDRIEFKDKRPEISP
As to conditions: protein: recombinant; tags: N-terminal GST; dsDNA, one strand shown. In outline: as §1

The target in another assay is T11, ELF5 (Homo sapiens, UniProt Q9UKW6-2 1-255).
T11 sequence: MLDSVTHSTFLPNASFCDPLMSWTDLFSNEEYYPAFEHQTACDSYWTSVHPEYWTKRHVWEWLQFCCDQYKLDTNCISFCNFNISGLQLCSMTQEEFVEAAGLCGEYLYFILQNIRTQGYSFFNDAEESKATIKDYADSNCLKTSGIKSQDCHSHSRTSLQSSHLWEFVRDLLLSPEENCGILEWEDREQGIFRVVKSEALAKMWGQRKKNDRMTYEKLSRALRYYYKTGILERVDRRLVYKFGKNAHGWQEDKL
As to conditions: protein: recombinant; tags: N-terminal GST; dsDNA, one strand shown. The method in brief:
as §1

In a further assay the target is T12, ETV3 (Homo sapiens, UniProt P41162-2 1-143).
T12 sequence: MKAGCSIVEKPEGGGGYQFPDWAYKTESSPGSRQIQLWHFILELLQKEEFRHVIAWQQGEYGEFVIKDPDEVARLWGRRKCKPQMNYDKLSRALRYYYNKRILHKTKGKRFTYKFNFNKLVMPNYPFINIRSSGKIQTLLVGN
As to conditions: protein: recombinant; tags: N-terminal GST; dsDNA, one strand shown. The method in brief:
as §1

The target in a further assay is ETV6 (Homo sapiens, UniProt P41212 1-452). To be noted: protein: recombinant; tags: N-terminal GST; dsDNA, one strand shown. In outline: as §1
ETV6, sequence (P41212 whole entry): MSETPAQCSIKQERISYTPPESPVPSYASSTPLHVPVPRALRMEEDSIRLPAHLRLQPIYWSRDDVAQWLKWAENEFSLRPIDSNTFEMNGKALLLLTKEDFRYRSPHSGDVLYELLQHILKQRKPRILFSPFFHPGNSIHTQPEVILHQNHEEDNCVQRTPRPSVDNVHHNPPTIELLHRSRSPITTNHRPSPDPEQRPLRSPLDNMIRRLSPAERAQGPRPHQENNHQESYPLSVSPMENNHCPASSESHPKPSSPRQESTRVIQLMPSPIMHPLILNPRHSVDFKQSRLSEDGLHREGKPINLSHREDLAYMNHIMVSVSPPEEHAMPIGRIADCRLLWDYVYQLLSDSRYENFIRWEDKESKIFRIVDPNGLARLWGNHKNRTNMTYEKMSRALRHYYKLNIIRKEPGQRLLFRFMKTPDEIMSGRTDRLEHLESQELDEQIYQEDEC

ETV1, sequence (P50549 whole entry): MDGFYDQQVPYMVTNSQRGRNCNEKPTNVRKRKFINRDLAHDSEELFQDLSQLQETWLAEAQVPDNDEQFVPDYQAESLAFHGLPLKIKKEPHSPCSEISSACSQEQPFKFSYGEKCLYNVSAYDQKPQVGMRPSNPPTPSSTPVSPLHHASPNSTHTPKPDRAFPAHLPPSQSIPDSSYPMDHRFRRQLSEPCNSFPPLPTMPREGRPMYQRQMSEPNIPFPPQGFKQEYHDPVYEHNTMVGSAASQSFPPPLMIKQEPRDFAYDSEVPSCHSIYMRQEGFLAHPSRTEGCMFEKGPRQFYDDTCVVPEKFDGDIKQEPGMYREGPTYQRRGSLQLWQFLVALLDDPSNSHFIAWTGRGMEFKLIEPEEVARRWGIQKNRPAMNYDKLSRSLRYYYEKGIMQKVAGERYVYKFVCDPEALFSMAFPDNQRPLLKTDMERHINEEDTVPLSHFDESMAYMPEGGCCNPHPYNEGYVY
ELF4, sequence (Q99607 whole entry): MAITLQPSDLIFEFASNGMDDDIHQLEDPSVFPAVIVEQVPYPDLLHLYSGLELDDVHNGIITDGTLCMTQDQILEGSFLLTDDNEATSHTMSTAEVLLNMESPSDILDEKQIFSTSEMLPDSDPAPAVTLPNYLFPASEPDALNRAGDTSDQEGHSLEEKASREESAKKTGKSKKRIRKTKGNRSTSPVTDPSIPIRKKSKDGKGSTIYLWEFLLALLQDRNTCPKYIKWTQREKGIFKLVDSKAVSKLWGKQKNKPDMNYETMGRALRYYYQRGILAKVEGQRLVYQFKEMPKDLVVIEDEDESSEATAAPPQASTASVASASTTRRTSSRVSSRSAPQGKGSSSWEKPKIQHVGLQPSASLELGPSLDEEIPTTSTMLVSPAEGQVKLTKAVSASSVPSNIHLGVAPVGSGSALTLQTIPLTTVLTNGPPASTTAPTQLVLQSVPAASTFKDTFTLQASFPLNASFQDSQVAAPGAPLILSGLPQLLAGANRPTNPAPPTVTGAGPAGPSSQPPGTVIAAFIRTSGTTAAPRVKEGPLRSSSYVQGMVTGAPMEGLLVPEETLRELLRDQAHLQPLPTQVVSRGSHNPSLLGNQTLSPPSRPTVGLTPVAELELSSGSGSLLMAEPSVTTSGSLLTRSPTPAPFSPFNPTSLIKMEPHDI
CRX, sequence (O43186 whole entry): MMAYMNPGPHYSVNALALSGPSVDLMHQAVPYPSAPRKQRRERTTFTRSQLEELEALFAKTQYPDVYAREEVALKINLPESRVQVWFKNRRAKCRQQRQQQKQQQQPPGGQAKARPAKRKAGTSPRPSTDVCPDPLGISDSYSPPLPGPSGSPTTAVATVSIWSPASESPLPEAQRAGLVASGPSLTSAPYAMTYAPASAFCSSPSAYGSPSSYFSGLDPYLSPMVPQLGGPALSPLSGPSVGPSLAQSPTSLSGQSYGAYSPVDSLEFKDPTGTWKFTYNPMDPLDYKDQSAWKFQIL
ETV5, sequence (P41161 whole entry): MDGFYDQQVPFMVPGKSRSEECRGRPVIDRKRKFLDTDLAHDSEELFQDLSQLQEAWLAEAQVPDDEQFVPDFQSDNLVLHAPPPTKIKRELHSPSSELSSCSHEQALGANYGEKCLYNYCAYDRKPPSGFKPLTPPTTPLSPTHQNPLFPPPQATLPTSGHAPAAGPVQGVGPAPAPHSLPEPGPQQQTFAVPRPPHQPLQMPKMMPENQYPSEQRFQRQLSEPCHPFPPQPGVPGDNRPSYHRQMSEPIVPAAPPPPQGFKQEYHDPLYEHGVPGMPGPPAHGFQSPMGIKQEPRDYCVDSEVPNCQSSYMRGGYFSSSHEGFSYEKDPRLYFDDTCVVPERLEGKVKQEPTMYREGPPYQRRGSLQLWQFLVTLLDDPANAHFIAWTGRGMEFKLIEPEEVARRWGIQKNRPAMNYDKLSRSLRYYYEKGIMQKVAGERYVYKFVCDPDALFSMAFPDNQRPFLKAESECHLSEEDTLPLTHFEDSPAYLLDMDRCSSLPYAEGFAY
HSF1, sequence (Q00613 whole entry): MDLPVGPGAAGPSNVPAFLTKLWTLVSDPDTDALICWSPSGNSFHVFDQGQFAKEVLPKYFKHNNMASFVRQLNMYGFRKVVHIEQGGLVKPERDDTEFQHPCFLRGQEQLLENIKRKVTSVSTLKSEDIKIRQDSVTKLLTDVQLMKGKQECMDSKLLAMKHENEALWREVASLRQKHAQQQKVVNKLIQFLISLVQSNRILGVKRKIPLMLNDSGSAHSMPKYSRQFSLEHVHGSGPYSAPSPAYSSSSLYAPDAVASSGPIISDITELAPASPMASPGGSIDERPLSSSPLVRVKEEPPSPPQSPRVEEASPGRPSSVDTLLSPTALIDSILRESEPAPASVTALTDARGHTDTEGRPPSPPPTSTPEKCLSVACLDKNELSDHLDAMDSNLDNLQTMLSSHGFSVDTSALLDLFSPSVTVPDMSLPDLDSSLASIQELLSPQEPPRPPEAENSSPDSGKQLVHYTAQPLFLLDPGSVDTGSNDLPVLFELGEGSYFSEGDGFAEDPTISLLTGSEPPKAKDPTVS

Regarding CCTACG, the binding signal was 1.48 fold enrichment (6-mer frequency, TF over GST control) with FEV; 1.32 fold enrichment (6-mer frequency, TF over GST control) with ETV5; 1.21 fold enrichment (6-mer frequency, TF over GST control) in the assay with HSF1; 1.37 fold enrichment (6-mer frequency, TF over GST control) with SPIC; 1.37 fold enrichment (6-mer frequency, TF over GST control) in the assay with ELF4; 1.38 fold enrichment (6-mer frequency, TF over GST control) with ELK4. The binding signal was 1.44 fold enrichment (6-mer frequency, TF over GST control) with ETV2; 1.5 fold enrichment (6-mer frequency, TF over GST control) with ELF3; 1.11 fold enrichment (6-mer frequency, TF over GST control) with CRX; 1.47 fold enrichment (6-mer frequency, TF over GST control) in the assay with ETV1; 1.37 fold enrichment (6-mer frequency, TF over GST control) with ERF; 1.59 fold enrichment (6-mer frequency, TF over GST control) in the assay with ETV3L. The binding signal with ETS2 is 1.35 fold enrichment (6-mer frequency, TF over GST control); with SPDEF it was 1.41 fold enrichment (6-mer frequency, TF over GST control); with ETV7, 1.49 fold enrichment (6-mer frequency, TF over GST control); with ELF5, 1.43 fold enrichment (6-mer frequency, TF over GST control); with ETV3 it was 1.38 fold enrichment (6-mer frequency, TF over GST control); in the assay with ETV6 it was 1.61 fold enrichment (6-mer frequency, TF over GST control).

The values are drawn from publication PMC7862700, “An all-to-all approach to the identification of sequence-specific readers for epigenetic DNA modifications on cytosine”.
